The supplement of paper PMC10681739

Legend:
ETS1 [1] = biological target: T1, ETS1 (UniProt P14921); test: ETS1 binding intensity (PBM fluorescence), ETS1 alone (arbitrary fluorescence units); higher = stronger binding; settings: ETS1 concentration 1 nM; RUNX1 concentration 0 nM
T1 sequence: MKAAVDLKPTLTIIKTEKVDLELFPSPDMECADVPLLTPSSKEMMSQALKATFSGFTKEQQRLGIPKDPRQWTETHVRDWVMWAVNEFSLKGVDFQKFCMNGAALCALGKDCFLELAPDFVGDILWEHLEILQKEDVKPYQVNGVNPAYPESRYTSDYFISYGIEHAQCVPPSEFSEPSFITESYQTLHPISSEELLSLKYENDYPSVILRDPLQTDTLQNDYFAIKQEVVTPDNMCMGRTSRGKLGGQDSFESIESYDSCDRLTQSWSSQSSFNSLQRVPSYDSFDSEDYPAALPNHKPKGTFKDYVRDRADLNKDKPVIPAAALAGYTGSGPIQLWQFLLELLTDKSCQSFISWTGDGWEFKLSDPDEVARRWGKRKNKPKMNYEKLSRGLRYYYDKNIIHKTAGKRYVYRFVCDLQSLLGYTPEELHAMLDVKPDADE

RUNX1 = RUNX1 (UniProt Q01196); test: RUNX1 binding intensity (PBM fluorescence), RUNX1 alone (arbitrary fluorescence units); higher = stronger binding; settings: RUNX1 concentration 2 nM; ETS1 concentration 0 nM
Sequence of RUNX1 (Q01196 whole entry): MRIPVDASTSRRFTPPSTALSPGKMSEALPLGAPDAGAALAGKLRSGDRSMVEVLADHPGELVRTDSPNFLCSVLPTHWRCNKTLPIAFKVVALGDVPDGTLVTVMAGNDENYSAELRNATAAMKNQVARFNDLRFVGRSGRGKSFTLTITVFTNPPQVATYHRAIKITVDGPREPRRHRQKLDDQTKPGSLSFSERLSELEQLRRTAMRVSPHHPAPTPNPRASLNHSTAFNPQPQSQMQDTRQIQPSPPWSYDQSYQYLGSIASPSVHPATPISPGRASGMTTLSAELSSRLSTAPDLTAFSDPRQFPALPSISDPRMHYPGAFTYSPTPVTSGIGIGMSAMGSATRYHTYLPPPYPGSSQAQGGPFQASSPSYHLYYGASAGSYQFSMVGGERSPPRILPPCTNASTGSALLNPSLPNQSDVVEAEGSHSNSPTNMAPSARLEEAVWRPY
Description: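 Cooperative gcPBM on 36-bp genomic probes with neighbouring ETS1 and RUNX1 sites. Recombinant human RUNX1 (2 nM) was incubated alone or with ETS1 (25 nM) and detected with anti-RUNX1 antibody plus Alexa488 secondary. Values are medians over 4 replicate spots; the RUNX1+ETS1 data were normalised to the RUNX1-only data. The probes sit in constant array flanks that are not printed.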

ETS1 [2] = biological target: T1, ETS1; test: ETS1 binding intensity (PBM fluorescence) in presence of RUNX1, normalised to ETS1-only experiment (arbitrary fluorescence units); higher = stronger binding; settings: ETS1 concentration 1 nM; RUNX1 concentration 25 nM
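Wherever RUNX1 binding intensity (PBM fluorescence), RUNX1 alone is given: Full-length recombinant human RUNX1 bound to double-stranded 36-bp genomic probes on a high-density microarray, scored as Alexa488 fluorescence per spot via anti-RUNX1 antibody, median of four replicate spots.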

| Sequence | ETS1 binding intensity (ETS1 [1]) | RUNX1 binding intensity (RUNX1) | ETS1 binding intensity (ETS1 [2]) |
| --- | --- | --- | --- |
| GGAGCATCCCGGAAGTCGTCACTGCGGCCGCTCCCG | 6420 | 690 | 8070 |
| AGCTTCCTGTTTGGCCTTGCTGATGTCACCGCATTA | 729 | 932 | 1090 |
| GTGTGCGTGAGAAGAGGAAGTGGTTAGGAAGACACA | 4030 | 801 | 12200 |
| CCGAGCTTAACGACATCCTGCGGCTCAGCGTGGAGG | 435 | 792 | 471 |
| AATTGAGACAGGAAATGTTGGTTTGTGGTCAGGCAC | 5020 | 1170 | – |
| GAAATGAAGGCCGGATGTCAGTAACCACAAACGAGC | 7620 | 1040 | 47500 |
| TTGTGCTTCCTGCTCATGAGATTGCTAGCGGTTACT | 491 | 803 | 707 |
| AGCCACGGACTTCCGCCTACAGGTCGCCGCAGGTCC | 701 | 756 | 882 |
| CAGGCTCGCCACAGGGGAAGTGGTTAGGGCGGGTCC | 684 | 775 | – |
| ATAGAAACTACAGGAAATACTGTGGTCAGGTTTTGA | 2770 | 822 | 9500 |
| TGCGCCGGGAGGAAGGGCTCCAAAACCACAGGGCGG | 411 | 900 | 1400 |
| GACAAAACACAGAAAGGAAGTGGTCAACTATTGCAC | 2510 | 835 | 4930 |
| CATAGACCGGATGCCTCGTCAACCACAGAAACCAAT | 2620 | 1000 | – |
| GGGTCCTTCCGGGTTTTGTGTCGAATCTGCGGCGGC | 486 | 784 | 395 |
| AAGTTTTGGGTTTTCCGCCCACAGCCGCCGAAAGTG | 630 | 888 | 684 |
| AACCCCAAAACGGAAACACCGGAGCCACAAGCTGAG | 731 | 900 | 961 |
| CTAGCTGTGGACAGGAAACGAGTGGTTTTTGTGATC | 5270 | 740 | 8040 |
| TTATTTCCTCTTTTTTTTTTTTTTTTTGGTTTTGCT | 483 | 1960 | 440 |
| CATCAAGTATTTCCTCACGCAAGCAACCGCATCCAT | 392 | 1180 | 634 |
| TCAGAACCAGGAAACTGAAGGCGGTTACTCCACATA | 526 | 742 | 663 |
| CTGACAGTTACTTCCTGTCTTTGTGGGCGATTGTGA | 3170 | 829 | 4620 |
| CGAGTAGAGATAGCAGGAAGTGGTTTATTCTGAGGT | 6000 | 784 | 12600 |
| GAATGACAGAAGCGGAAACCACATGAAAAAGGTGTT | 2010 | 913 | 4230 |
| AGCTTGACGAAGGCTTCCTGTGGTTTGGGTTGATGT | 486 | 824 | 964 |
| CCCCAGGTTGCTTCCGTTCTGGGAACCGCGTCCTCG | 1190 | – | 984 |
| GCCGTGGGTACGACCGGAAGCCGCAGGTGGGTGAAG | 18000 | 772 | 35000 |
| GTCGGGAAGTAGGCGGGGTGACGTGTGGTTGACGAG | 426 | – | 546 |
